# Measurements reported in PubChem BioAssay (NCI).
# Values joined by “and” are separate entries in the source; they are usually repeats but may differ in a detail not shown here. Equal entries are not always repeated. The panel holds about 83,000 compounds, 20% with a hit somewhere; the sample as a whole holds those more often.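 Negative percent growth values reflect cell death: -40 means 40% of the cells present at the start died, and -100 means all died.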 Active and inactive are the calls of the source. The calls were made as follows: active = growth percent below 10; inactive = the rest.
# Assays:
# Assay in all cases: NCI-60 one-dose screen, 48 h (100 = growth as untreated, 0 = no growth, -100 = all killed)
# Conditions in all cases: 10 µM unless noted
# [1] = system: SK-MEL-2 melanoma
# [2] = system: EKVX NSCLC
# [3] = system: SN12C renal
# [4] = system: UO-31 renal
# [5] = system: TK-10 renal
# [6] = system: ACHN renal
# [7] = system: CAKI-1 renal
# [8] = system: A498 renal
# [9] = system: CCRF-CEM leukemia
# [10] = system: MOLT-4 leukemia
Compound,growth [1],growth [2],growth [3],growth [4],growth [5],growth [6],growth [7],growth [8],growth [9],growth [10]
Cn1c(=O)c2c(nc(Nc3cc(=O)[nH]c(=O)[nH]3)n2Cc2ccccc2)n(C)c1=O,-2.98% (active),90% (inactive),95.2% (inactive),79.5% (inactive),14.3% (inactive),100% (inactive),37.9% (inactive),-13.8% (active),95.1% (inactive),92.7% (inactive)
OB(O)c1ccsc1-c1nc2ccc3[nH]ncc3c2c2c1CCCC2,55.9% (inactive),34.7% (inactive),56.4% (inactive),38.3% (inactive),48.7% (inactive),23.3% (inactive),13.7% (inactive),-2.71% (active),56.2% (inactive),58.5% (inactive)
NS(=O)(=O)c1ccc(C(=O)N=Nc2c(O)[nH]c3c(F)cccc23)cc1,104% (inactive),102% (inactive),97.1% (inactive),76.4% (inactive),107% (inactive),97.3% (inactive),93.2% (inactive),104% (inactive),102% (inactive),124% (inactive)
COc1cc(NC2CCCCC2O)c2nc(-c3ccc(Cl)cc3)ccc2c1 (stereo not given),91.5% (inactive) and 80.4% (inactive),78.3% (inactive) and 94.4% (inactive),80.1% (inactive) and 103% (inactive),71.1% (inactive) and 86.8% (inactive),82.2% (inactive) and 125% (inactive),84.4% (inactive) and 87.5% (inactive),46.9% (inactive) and 61.3% (inactive),101% (inactive),53.7% (inactive) and 40.2% (inactive),33.4% (inactive)
CCOc1ccccc1NC(=O)c1cc2ccccc2cc1O,37.4% (inactive),75% (inactive),42.8% (inactive),23.7% (inactive),50.6% (inactive),29.3% (inactive),45.7% (inactive),32.7% (inactive),32.4% (inactive),44.6% (inactive)
CCN(CC)/C([O-])=c1\cccc\c1=C1\N=C(c2ccccc2)N=C1[n+]1ccc(-c2ccccc2)cc1,78.1% (inactive),93.4% (inactive),89.5% (inactive),37.1% (inactive),102% (inactive),95.8% (inactive),99.9% (inactive),96% (inactive),84.6% (inactive),88% (inactive)
O=C1Nc2ccccc2/C1=C/c1cccn1CCCCCn1c2ccccc2c(=O)c2ccccc21,84% (inactive),71.8% (inactive),97.1% (inactive),49.3% (inactive),93.8% (inactive),55.1% (inactive),65.9% (inactive),108% (inactive),44.9% (inactive),46% (inactive)
Nc1ccc(-c2ccc(N)c(Br)c2)cc1Br,44% (inactive),59% (inactive),45.7% (inactive),35% (inactive),75.6% (inactive),76.5% (inactive),50.3% (inactive),74.5% (inactive),19.6% (inactive),27.2% (inactive)
CC[C@@H]1NC(=O)[C@H]([C@H](O)[C@H](C)C/C=C/c2ccc(CN3C(=O)C(C)=C(C)C3=O)cc2)N(C)C(=O)[C@H](C(C)C)N(C)C(=O)[C@H](CC(C)C)N(C)C(=O)[C@H](CC(C)C)N(C)C(=O)[C@@H](C)NC(=O)[C@H](C)NC(=O)[C@H](CC(C)C)N(C)C(=O)[C@H](C(C)C)NC(=O)[C@H](CC(C)C)N(C)C(=O)CN(C)C1=O,81% (inactive),49.1% (inactive),83.9% (inactive),57.3% (inactive),75% (inactive),74.7% (inactive),86.3% (inactive),54.2% (inactive),63.6% (inactive),62.4% (inactive)
COc1ccc2c(c1)CC[C@@H]1[C@@H]2CC[C@]2(C)C3C(=CCC4C(=O)N(c5ccccc5)C(=O)C43)C[C@@H]12 (stereo not given in full),95.7% (inactive),93% (inactive),108% (inactive),74.3% (inactive),105% (inactive),80.8% (inactive),71.7% (inactive),114% (inactive),66.7% (inactive),74.2% (inactive)
O=C1/C(=C/c2ccc(-c3ccccc3C(F)(F)F)o2)SC(=S)N1CCc1ccc(O)cc1,70.1% (inactive),75.3% (inactive),66.6% (inactive),40.1% (inactive),83.1% (inactive),66.3% (inactive),33.8% (inactive),79.1% (inactive),11.9% (inactive),17.5% (inactive)
O=C(CCl)n1nnnc1Cc1ccccc1,86.9% (inactive),105% (inactive),92.2% (inactive),74.3% (inactive),88.1% (inactive),95.1% (inactive),92.4% (inactive),109% (inactive),86.3% (inactive),94.2% (inactive)
O=C1/C(=C/c2cn(-c3ccccc3)nc2-c2ccccc2)SC(=S)N1c1ccccc1,110% (inactive),99% (inactive),90.7% (inactive),82.3% (inactive),106% (inactive),95.5% (inactive),87.2% (inactive),91.1% (inactive),101% (inactive),109% (inactive)
CCN(CC)CCOc1ccc(/C(=C(\Cl)c2ccccc2)c2ccccc2)cc1,7.89% (active),47.7% (inactive) and 87.7% (inactive),54.8% (inactive) and 75.6% (inactive),24% (inactive) and 66.4% (inactive),111% (inactive),52.8% (inactive) and 81.3% (inactive),41.3% (inactive) and 69.9% (inactive),77.1% (inactive),28% (inactive) and 89% (inactive),36.8% (inactive) and 91.6% (inactive)
COc1ccc(Nc2ncnc3ccc(-c4cncc(NS(C)(=O)=O)c4)cc23)cc1Cl,-4.48% (active),67.3% (inactive),38% (inactive),50.1% (inactive),18.2% (inactive),80.4% (inactive),79.8% (inactive),7.85% (active),6.14% (active),-27.6% (active)
COc1ccc(Oc2nc(Nc3ccc(N4CCOCC4)cc3)ncc2NC(=O)c2cc(OC)cc(OC)c2)cc1,95.4% (inactive),94.8% (inactive),89% (inactive),55.5% (inactive),103% (inactive),86.1% (inactive),100% (inactive),8.34% (active),70% (inactive),53.3% (inactive)
O=C(Nc1ncc(Cc2cccc(C(F)(F)F)c2)s1)c1ccc(-n2cnnn2)cc1,89.4% (inactive),40.2% (inactive),79.9% (inactive),48.3% (inactive),50.4% (inactive),32% (inactive),30.1% (inactive),54.7% (inactive),55.3% (inactive),39.4% (inactive)
CC/C(=C(/c1ccc(Cl)cc1)c1ccc(OCCN2CCOCC2)cc1)c1ccccc1,93.7% (inactive),85.1% (inactive),95.8% (inactive),86.4% (inactive),108% (inactive),98.3% (inactive),69.4% (inactive),99.7% (inactive),83.9% (inactive),86% (inactive)
CC12OC(CC(O)C1O)n1c3ccccc3c3c4c(c5c6ccccc6n2c5c31)C(=O)N(CCN1CCOCC1)C4=O (stereo not given),12.6% (inactive),32% (inactive),10.3% (inactive),-9.86% (active),-11.1% (active),-59.7% (active),2.22% (active),-15.3% (active),16.4% (inactive),3.59% (active)
CCN(CC)CCCN1C(=O)c2c(c(C)c3c(oc4cc(OC)ccc43)c2C)C1=O,112% (inactive),99.3% (inactive),89.1% (inactive),67.4% (inactive),112% (inactive),63.1% (inactive),93.2% (inactive),97.7% (inactive),61% (inactive),93.9% (inactive)
COc1ccc(Oc2nc(Nc3ccc(N4CCOCC4)cc3)ncc2NC(=O)c2cccc(C(F)(F)F)c2)cc1,97.2% (inactive),81.3% (inactive),85.8% (inactive),71.2% (inactive),93% (inactive),79.9% (inactive),88.9% (inactive),63.4% (inactive),49.9% (inactive),43.7% (inactive)
COc1ccc(-c2nc(Cl)c3c(C)nn(-c4ccc(F)cc4)c3n2)cc1,91.9% (inactive),111% (inactive),99% (inactive),97.3% (inactive),98% (inactive),106% (inactive),107% (inactive),101% (inactive),102% (inactive),103% (inactive)
COc1c(NC=O)c2c(c([N+](=O)[O-])c1OC)C(=O)OC2,107% (inactive) and 120% (inactive),110% (inactive) and 85.7% (inactive),92.1% (inactive) and 94.8% (inactive),80.2% (inactive),114% (inactive) and 111% (inactive),130% (inactive) and 112% (inactive),105% (inactive) and 89.1% (inactive),111% (inactive),91.5% (inactive) and 3.53% (active),67.9% (inactive) and 115% (inactive)
COC(=O)c1nc(-c2ccc(C)cc2)oc1Sc1ccc(C)cc1,104% (inactive),105% (inactive),96% (inactive),82.6% (inactive),106% (inactive),96.1% (inactive),95% (inactive),130% (inactive),86.9% (inactive),71.7% (inactive)
